# Source: publication PMC7862700, “An all-to-all approach to the identification of sequence-specific readers for epigenetic DNA modifications on cytosine”
# Columns and labels:
# Test in all cases: DAPPL (digital affinity profiling via proximity ligation, sequencing); 10 mM Tris-HCl pH 7.5, 50 mM NaCl, 1 mM DTT, 4% glycerol, room temperature, 30 min; GST-TFs on glutathione beads, 16-mer random dsDNA library, 0.1% formaldehyde crosslink after washing; high values mean tight binding
# Conditions in all cases: protein: recombinant; tags: N-terminal GST; dsDNA, one strand shown
# ELK1 = target: T1, ELK1 (Homo sapiens, UniProt P19419 1-428)
# T1 sequence: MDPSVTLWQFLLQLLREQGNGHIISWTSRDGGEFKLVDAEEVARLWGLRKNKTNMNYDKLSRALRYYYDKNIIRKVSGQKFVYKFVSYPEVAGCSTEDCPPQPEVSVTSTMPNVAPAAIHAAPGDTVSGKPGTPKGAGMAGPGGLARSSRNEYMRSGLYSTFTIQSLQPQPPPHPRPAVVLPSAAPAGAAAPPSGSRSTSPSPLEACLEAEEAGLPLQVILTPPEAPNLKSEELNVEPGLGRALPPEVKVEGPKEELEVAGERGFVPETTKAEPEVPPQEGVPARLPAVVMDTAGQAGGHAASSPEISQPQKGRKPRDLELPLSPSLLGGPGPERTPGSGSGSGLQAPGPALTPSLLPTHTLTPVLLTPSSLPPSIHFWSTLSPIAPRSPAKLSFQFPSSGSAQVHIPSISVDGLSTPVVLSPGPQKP
# Method in brief: (§1)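 GST fusions of human transcription factors were expressed in yeast and captured with glutathione beads. Once given DNA barcodes and pooled alongside a tag-only sample, they were incubated for 30 min at room temperature with 200 nmole of a random double-stranded 16-mer DNA library in Tris/NaCl/DTT/glycerol buffer, then washed, crosslinked (0.1% formaldehyde), proximity-ligated, PCR-amplified and sequenced on an Illumina NextSeq500. The binding signal of each hexamer is its read frequency for a factor divided by its frequency for the tag-only sample.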
# GABPA = target: T2, GABPA (Homo sapiens, UniProt Q06546 1-454)
# T2 sequence: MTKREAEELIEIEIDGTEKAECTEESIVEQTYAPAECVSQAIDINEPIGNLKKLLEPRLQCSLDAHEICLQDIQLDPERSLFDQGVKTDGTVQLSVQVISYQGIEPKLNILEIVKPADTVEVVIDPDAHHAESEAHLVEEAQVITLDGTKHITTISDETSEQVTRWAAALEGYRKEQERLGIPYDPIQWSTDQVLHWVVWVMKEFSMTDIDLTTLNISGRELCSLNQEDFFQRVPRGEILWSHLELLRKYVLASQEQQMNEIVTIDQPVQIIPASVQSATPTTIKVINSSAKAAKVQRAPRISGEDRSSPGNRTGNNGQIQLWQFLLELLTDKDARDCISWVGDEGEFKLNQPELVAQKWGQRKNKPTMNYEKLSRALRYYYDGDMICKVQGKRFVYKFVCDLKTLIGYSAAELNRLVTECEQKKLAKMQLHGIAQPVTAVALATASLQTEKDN
# Method in brief: as §1
# ERG = target: T3, ERG (Homo sapiens, UniProt P11308 1-479)
# T3 sequence: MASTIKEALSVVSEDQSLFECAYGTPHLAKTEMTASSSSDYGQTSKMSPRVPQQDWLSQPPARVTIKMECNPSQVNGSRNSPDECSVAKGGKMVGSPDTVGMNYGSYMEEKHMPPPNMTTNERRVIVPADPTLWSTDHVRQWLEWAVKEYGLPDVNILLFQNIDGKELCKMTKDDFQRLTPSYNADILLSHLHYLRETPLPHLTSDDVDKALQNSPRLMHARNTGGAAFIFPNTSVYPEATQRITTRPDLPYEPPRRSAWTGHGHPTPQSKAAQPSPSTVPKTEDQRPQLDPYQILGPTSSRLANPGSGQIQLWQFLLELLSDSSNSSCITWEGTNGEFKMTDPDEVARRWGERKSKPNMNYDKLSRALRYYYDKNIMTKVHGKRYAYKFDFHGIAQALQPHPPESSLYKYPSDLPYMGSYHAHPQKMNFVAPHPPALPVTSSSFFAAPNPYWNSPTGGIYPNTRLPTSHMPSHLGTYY
# Method in brief: as §1
# ELF1 = ELF1 (Homo sapiens, UniProt P32519 1-619)
# ELF1, sequence (P32519 whole entry): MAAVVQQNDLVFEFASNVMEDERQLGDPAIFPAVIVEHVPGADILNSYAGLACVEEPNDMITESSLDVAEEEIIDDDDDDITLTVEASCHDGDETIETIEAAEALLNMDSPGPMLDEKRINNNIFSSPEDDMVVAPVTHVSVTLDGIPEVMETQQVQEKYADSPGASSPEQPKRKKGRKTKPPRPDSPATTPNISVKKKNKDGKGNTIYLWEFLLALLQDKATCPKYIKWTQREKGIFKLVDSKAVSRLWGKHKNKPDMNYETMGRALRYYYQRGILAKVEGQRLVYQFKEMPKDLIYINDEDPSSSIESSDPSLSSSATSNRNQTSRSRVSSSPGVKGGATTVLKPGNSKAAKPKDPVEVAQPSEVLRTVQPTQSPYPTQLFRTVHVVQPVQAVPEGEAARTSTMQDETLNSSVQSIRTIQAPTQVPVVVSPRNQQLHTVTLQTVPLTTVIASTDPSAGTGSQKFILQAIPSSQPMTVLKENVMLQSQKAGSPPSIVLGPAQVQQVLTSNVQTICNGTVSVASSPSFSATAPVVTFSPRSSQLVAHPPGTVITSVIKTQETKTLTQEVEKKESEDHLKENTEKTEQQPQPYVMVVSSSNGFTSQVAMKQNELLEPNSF
# Method in brief: as §1
# EHF = target: T4, EHF (Homo sapiens, UniProt Q9NZC4 1-300)
# T4 sequence: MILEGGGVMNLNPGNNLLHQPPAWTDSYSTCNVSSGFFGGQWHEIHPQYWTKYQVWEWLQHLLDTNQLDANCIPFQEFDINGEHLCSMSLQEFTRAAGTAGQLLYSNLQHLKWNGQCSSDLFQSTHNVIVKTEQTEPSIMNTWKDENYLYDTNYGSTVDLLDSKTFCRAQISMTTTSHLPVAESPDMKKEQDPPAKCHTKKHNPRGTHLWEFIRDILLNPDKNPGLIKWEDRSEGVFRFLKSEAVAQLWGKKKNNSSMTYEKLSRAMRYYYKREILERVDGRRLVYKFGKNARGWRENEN
# Method in brief: as §1
# SPIB = SPIB (Homo sapiens, UniProt Q01892 1-262)
# SPIB, sequence (Q01892 whole entry): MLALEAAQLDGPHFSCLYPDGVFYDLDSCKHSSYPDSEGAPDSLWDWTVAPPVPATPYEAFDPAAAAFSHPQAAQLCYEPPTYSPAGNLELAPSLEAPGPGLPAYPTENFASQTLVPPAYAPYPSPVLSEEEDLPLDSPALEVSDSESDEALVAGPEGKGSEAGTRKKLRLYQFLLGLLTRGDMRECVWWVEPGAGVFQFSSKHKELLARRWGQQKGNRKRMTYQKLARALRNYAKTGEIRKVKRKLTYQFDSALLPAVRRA
# Method in brief: as §1
# ELK3 = target: T5, ELK3 (Homo sapiens, UniProt P41970 1-407)
# T5 sequence: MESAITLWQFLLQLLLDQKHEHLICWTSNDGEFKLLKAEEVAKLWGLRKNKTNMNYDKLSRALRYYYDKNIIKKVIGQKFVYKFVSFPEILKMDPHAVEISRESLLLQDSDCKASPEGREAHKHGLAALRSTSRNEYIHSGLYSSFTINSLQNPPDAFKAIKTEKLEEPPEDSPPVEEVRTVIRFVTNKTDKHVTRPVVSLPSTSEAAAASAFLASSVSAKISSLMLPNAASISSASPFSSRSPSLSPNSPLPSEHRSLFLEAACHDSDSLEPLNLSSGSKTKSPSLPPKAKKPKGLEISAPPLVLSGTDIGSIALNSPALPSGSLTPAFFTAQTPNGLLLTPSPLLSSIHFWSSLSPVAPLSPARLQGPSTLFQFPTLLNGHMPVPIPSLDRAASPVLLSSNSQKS
# Method in brief: as §1
# FEV = target: T6, FEV (Homo sapiens, UniProt Q99581 1-238)
# T6 sequence: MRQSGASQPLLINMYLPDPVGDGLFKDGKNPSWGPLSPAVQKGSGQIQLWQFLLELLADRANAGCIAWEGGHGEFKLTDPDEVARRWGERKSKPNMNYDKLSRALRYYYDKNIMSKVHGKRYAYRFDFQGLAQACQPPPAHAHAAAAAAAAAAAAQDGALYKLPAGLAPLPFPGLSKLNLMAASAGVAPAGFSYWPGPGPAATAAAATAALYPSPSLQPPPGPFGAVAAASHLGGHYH
# Method in brief: as §1
# ETV5 = ETV5 (Homo sapiens, UniProt P41161 1-510)
# ETV5, sequence (P41161 whole entry): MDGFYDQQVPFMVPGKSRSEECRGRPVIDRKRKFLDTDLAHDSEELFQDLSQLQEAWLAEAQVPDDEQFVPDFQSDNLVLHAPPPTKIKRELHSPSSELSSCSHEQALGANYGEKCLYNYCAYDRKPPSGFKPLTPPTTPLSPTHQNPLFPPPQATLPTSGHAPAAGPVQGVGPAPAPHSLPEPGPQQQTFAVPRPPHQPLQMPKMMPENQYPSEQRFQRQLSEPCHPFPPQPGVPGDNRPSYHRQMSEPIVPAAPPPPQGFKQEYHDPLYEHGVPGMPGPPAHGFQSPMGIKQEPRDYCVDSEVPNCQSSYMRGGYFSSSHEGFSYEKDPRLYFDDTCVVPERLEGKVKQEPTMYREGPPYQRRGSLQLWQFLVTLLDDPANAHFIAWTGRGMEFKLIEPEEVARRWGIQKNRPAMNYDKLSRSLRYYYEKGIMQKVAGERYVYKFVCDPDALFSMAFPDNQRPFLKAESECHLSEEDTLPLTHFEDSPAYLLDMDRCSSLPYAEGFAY
# Method in brief: as §1
# ELF4 = ELF4 (Homo sapiens, UniProt Q99607 1-663)
# ELF4, sequence (Q99607 whole entry): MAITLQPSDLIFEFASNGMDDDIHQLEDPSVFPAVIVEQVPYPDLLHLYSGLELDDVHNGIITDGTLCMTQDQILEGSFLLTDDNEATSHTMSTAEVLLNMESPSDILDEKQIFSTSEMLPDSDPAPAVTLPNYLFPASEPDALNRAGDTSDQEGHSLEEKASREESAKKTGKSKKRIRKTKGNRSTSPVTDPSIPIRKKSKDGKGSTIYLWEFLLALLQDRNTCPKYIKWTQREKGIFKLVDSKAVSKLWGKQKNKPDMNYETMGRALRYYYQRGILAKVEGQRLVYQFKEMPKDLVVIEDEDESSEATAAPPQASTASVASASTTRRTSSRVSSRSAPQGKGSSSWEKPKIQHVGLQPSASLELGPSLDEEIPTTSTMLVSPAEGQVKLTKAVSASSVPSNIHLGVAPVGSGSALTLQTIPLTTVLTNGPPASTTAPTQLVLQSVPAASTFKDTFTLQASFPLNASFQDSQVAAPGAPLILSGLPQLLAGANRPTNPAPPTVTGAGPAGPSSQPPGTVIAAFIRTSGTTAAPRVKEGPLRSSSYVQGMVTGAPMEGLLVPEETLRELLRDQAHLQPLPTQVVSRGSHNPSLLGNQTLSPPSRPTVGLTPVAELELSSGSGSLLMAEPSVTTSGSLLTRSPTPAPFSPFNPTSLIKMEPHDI
# Method in brief: as §1
sequence,measurement,setting,value
AAGATC,binding signal,ELK1,"1.07 fold enrichment (6-mer frequency, TF over GST control)"
same,binding signal,GABPA,"1.08 fold enrichment (6-mer frequency, TF over GST control)"
same,binding signal,ERG,"1.07 fold enrichment (6-mer frequency, TF over GST control)"
same,binding signal,ELF1,"1.05 fold enrichment (6-mer frequency, TF over GST control)"
same,binding signal,EHF,"1.04 fold enrichment (6-mer frequency, TF over GST control)"
same,binding signal,SPIB,"1.13 fold enrichment (6-mer frequency, TF over GST control)"
same,binding signal,ELK3,"1.02 fold enrichment (6-mer frequency, TF over GST control)"
same,binding signal,FEV,"1.03 fold enrichment (6-mer frequency, TF over GST control)"
same,binding signal,ETV5,"1.03 fold enrichment (6-mer frequency, TF over GST control)"
same,binding signal,ELF4,"1.03 fold enrichment (6-mer frequency, TF over GST control)"
